TRHR agonist-1: qHTS for Small Molecule Agonists and Allosteric Enhancers of Human TRH Receptor: Primary Screen for Agonists; Thyrotropin-releasing hormone receptor (Homo sapiens), P34981; TRHR cells, calcium flux fluo-8, FDSS agonist mode; activation, % at 2 µM; hit rate 0.18% among 360,000; AID 493084, 2011; in the data active = activation above about 30%; note: 0% is about no effect
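Agonist-mode FDSS calcium read (Ex 480/Em 530, 1 s cycles) in 1536-well TRHR cells with fluo-8 dye, after 10-cycle baseline and 23 nL compound addition; TRH at EC20 (10 nM final) added afterwards for the enhancer phase.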
D1 antag: Antagonist of Human D 1 Dopamine Receptor: qHTS | D(1A) dopamine receptor (Homo sapiens), P21728 | HEK293 TREx D1 cells, calcium flux, dopamine EC80; hits give low values | activity change, negative = inhibition, % at 10 µM | hit rate 3.2% among 360,000; in the data active = activity change below about -30%; note: % is set by controls: 0 for no effect and ±100 for the full control effect
Target sequence (P21728 whole entry, looked up): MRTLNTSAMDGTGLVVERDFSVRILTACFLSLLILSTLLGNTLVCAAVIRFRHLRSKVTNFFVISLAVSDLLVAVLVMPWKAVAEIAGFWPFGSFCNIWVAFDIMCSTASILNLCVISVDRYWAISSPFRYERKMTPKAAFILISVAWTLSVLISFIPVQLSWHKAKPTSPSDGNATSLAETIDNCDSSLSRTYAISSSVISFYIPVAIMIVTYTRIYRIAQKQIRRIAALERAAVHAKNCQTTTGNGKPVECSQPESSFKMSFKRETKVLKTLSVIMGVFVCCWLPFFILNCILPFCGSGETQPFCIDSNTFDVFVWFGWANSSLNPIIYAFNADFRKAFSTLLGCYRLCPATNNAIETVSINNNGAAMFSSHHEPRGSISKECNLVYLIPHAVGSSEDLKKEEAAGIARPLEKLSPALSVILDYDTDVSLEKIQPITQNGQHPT
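Cells carrying a force-coupled, tetracycline-inducible human D1 receptor report calcium flux. Each well gets a 10 s baseline, compound with 180 s monitoring, then an EC80 dopamine stimulus with a second 180 s kinetic read.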
D1 agonist: Allosteric Agonists of the Human D1 Dopamine Receptor: qHTS | hit rate 1% among 360,000 | activation, % at 2 µM | D(1A) dopamine receptor (Homo sapiens), P21728 | AID 504660, 2011 | HEK293 T-REx D1 cells, calcium flux, agonist mode; in the data active = activation above about 30%; note: 0% is about no effect
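Agonism was scored from calcium flux recorded over 180 s (1 read/s) after pintool compound addition, following a 10-cycle baseline. Cells were inducible force-coupled HEK293 TREx D1, plated overnight at 30 C and loaded with no-wash calcium dye.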
TRHR enhancer-1: qHTS for Small Molecule Agonists and Allosteric Enhancers of Human TRH Receptor: Primary Screen for Enhancers | Thyrotropin-releasing hormone receptor (Homo sapiens), P34981 | TRHR cells, fluo-8 calcium fluorescence, EC20 TRH enhancement | enhancement, % at 2 µM | hit rate 0.66% among 360,000; in the data active = enhancement above about 30%; note: 0% is about no effect
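Enhancer read-out: after compound pinning and an initial kinetic agonist-mode read, an EC20 of TRH (10 nM final) was injected and fluo-8 calcium signal (Ex 480/Em 530) followed at 1 s/cycle for 100 cycles in TRHR-expressing cells.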
D1 PAM: Potentiators of Human D1 Dopamine Receptor: qHTS; AID 504651, 2011; potentiation, % at 10 µM; HEK293 TREx D1 cells, calcium flux, dopamine EC20 potentiation; hit rate 0.036% among 360,000; in the data active = potentiation above about 30%; note: 0% is about no effect
TRHR enhancer-2: qHTS for Small Molecule Agonists and Allosteric Enhancers of Human TRH Receptor: Confirmation Screen for Enhancers; shares compounds with TRHR enhancer-1; TRH receptor cell assay, enhancer confirmation qHTS; activity change, negative = inhibition, % at 46.1 µM; 970 tested, under 10 active;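 note: compound effect scored on response to added TRH at EC20 of 10 nM; 0% is about no effect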
TRHR agonist-2: qHTS for Small Molecule Agonists and Allosteric Enhancers of Human TRH Receptor: Confirmation Screen for Agonists; shares compounds with TRHR enhancer-1; hit rate 8% among 970; TRHR-expressing cells, agonist activation read-out; Potency, µM (titrated, usually from 46.1 µM), for the others: at the top dose activation, usual class: activators; note: potency is the fitted concentration of half-maximal effect; 0% is about no effect; nearly all actives have a fitted effect of over 75% in size
* hit, by the source's call; u = inconclusive; x = no result shown. Rows were chosen to be rich in hits. Some 4.6% of all compounds tested hit in one or more screens of this group. Unless noted, calls come from the whole dose curve; as a rule, active = well fitted curve in the direction sought with a large enough effect; inconclusive = small, poorly fitted or top-dose-only effect, or another doubt; inactive = no such curve, though single readings can be large; an effect the other way counts as inactive or inconclusive.

SMILES | TRHR agonist-1 | D1 antag | D1 agonist | TRHR enhancer-1 | D1 PAM | TRHR enhancer-2 | TRHR agonist-2
Cc1c(NC(=O)CN2C(=O)NC(C)(c3ccccc3)C2=O)c(=O)n(-c2ccccc2)n1C (stereo unspecified) | 0.4 | -31.6* | 2.7 | 48.4* | -4.9 | -2.2 | -0.2%
CN1CCN(C(=O)CCN2C(=O)c3ccccc3C2=O)CC1 | 1.5 | 3.4 | 1.1 | 4.8 | 7.7 | x | x
CC1CN(C(=O)COC(=O)c2cc([N+](=O)[O-])ccc2Cl)CC(C)O1 (stereo unspecified) | 0.9 | 5.5 | 2.2 | 1.1 | -2.5 | x | x
COc1cc(/C=C2\SC(=S)N(NC(=O)c3ccc(O)c(OC)c3)C2=O)ccc1O | 45.2* | 26.2 | 73.3* | 3.3 | 5.4 | 4.6 | u
O=C(Nc1ccc2c(c1)OCCO2)N1CCN(c2ccc(F)cc2)CC1 | -0.9 | -0.3 | 6.5 | 0.0 | -7.2 | x | x
CCC(C)NC(=O)c1cc2c(=O)n(CC)c3ccccc3c2s1 (stereo unspecified) | -1.4 | 3.7 | 1.7 | 58.4* | -9.2 | -5.4 | 2.1%
COc1ccccc1-c1noc2ncnc(Nc3ccccc3C)c12 | 16.7 | -8.3 | 3.7 | -3.9 | 4.3 | x | x
O=[N+]([O-])c1ncccc1OCc1ccc(Br)cc1F | 1.0 | 21.4 | 0.7 | 7.0 | -1.2 | x | x
CC(=O)Nc1ccccc1-c1nn[nH]n1 | 44.0* | 1.5 | 2.0 | 11.2 | 9.1 | -5.8 | -0.7%
CCOC(=O)c1cccc(NC(=O)CCn2nc(C)c(S(=O)(=O)N3CCCCC3)c2C)c1 | 0.1 | -4.3 | 4.1 | -6.2 | -7.4 | x | x
CCOc1ccc(S(=O)(=O)Nc2cccc(C(=O)NCC3CCCO3)c2)cc1 (stereo unspecified) | 0.2 | -38.8* | 3.2 | 46.9* | -8.3 | -8.5 | 0.7%
NC(=O)CSc1nnc(SCc2ccc(F)cc2)s1 | 30.6* | x | 0.8 | 0.3 | -3.6 | -1.2 | 1.5%
CCc1ccc(N2C(=O)CC(c3ccc(F)cc3)C3=C2COC3=O)cc1 (stereo unspecified) | 0.3 | -17.4 | 5.1 | 72.6* | -5.3 | -6.1 | 1.4%
O=C(OCn1nnc2ccccc2c1=O)c1cc(-c2ccccc2Cl)nc2ccccc12 | -0.3 | 4.2 | 2.7 | 0.4 | -6.8 | x | x
O=C(Nc1ccc2c(c1)OCCO2)C1CCN(C(=O)c2ccc(F)cc2)CC1 | -0.3 | 3.5 | 2.8 | 2.1 | 1.9 | x | x
NC(=O)CC(NC(=O)Cc1ccc(Br)cc1)c1ccc(N2CCC(Br)CC2)c([N+](=O)[O-])c1 (stereo unspecified) | 0.0 | 15.1 | 1.8 | 51.7* | -0.8 | -12.6 | -0.6%
CCC(Sc1nc2ncccc2[nH]1)C(=O)NC1CCC(C)CC1 (stereo unspecified) | 1.2 | 7.0 | -0.4 | 11.1 | -2.6 | x | x
COc1cccc(NC(=O)c2sc3nc(C)c(C(=O)Nc4ccc(C)cc4C)c(-c4sccc4C)c3c2N)c1 | 3.6 | 0.4 | 2.8 | -1.1 | -2.9 | x | x
CCOc1ccccc1NC(=O)Nc1cc(S(=O)(=O)N(C)C)ccc1C | -0.3 | -6.5 | -0.5 | 12.4 | -2.3 | x | x
CCOC(=O)c1c(NC(=O)C[n+]2ccc(N(C)C)cc2)sc(C)c1C | 0.4 | 7.0 | 1.7 | 2.0 | -0.1 | x | x
CCc1ccc(CN(C)Cc2nc(-c3cccc(Cl)c3)no2)nc1 | -0.4 | 3.9 | 1.5 | 47.7* | 3.4 | -11.0 | 8.6%
CSCCCNC(=S)Nc1ccc(N2CCOCC2)cc1 | 0.1 | 18.8 | 4.4 | 43.3* | -0.8 | -2.7 | 1.4%
COc1ccc(OC)c(-c2nnc(-c3ccc(C)o3)o2)c1 | 0.2 | -4.9 | 2.3 | 10.4 | 1.8 | x | x
N#CCCn1nc(-c2ccccc2)c2ccccc2c1=O | -0.2 | 23.0 | -3.9 | -1.0 | -4.5 | x | x
Fc1ccc(CNc2ncccn2)cc1 | -0.6 | -13.5 | -0.9 | 41.9* | 9.2 | 1.6 | -0.7%
SMILES | TRHR agonist-1 | D1 antag | D1 agonist | TRHR enhancer-1 | D1 PAM | TRHR enhancer-2 | TRHR agonist-2
CCN1CCCC(NC(=O)c2cc([N+](=O)[O-])ccc2OC)C1 (stereo unspecified) | 0.5 | 2.8 | 5.3 | 42.4* | 5.8 | -2.6 | -0.6%
CC(OC(=O)c1cccc(S(=O)(=O)N2CCCCC2)c1)C(=O)NC1CCCCC1C (stereo unspecified) | -0.4 | -8.2 | -0.8 | -1.2 | -9.0 | x | x
O=C(O)C1CC=CCC1C(=O)NCCCN1CCCC1=O (stereo unspecified) | 0.3 | -14.3 | 4.3 | 45.2* | 2.1 | 1.2 | -0.7%
CN(Cc1cnccn1)C(=O)CC1C(=O)NCCN1Cc1cccc(F)c1 (stereo unspecified) | -0.3 | 7.0 | 1.7 | -6.5 | -2.8 | x | x
CCOc1ccc(S(=O)(=O)NCc2cccs2)cc1C(C)C | 1.2 | -12.1 | 4.1 | -1.1 | -1.2 | x | x
COc1cc(CNC(C)C23CC4CC(CC(C4)C2)C3)ccc1OCC(=O)NC(C)(C)C (stereo unspecified) | 43.3* | 2.1 | 37.2* | -16.2 | 0.3 | -2.1 | u
CN1CCN(S(=O)(=O)c2cccc(C(=O)Oc3ccc(C(C)(C)C)cc3)c2)CC1 | 0.7 | -30.2* | 6.7 | 50.2* | -3.5 | 11.8 | 2.2%
OCC1(CCOc2ccccc2)CCN(Cc2ccccc2C(F)(F)F)CC1 | 0.7 | 4.0 | 9.0 | -0.8 | 0.0 | x | x
CCOCCCn1c(SCC(=O)Nc2ccc(OC)cc2OC)nc2ccccc2c1=O | -0.3 | 14.3 | -1.7 | 20.3 | 2.8 | x | x
Cc1nn(C)cc1S(=O)(=O)Nc1ncccn1 | 2.1 | 0.5 | -0.5 | 41.3* | -4.2 | 0.5 | 6.1%
COc1ccc(C(=O)OCC(=O)NC(Cc2ccccc2)C(C)=O)cc1S(=O)(=O)N1CCCC1 (stereo unspecified) | 0.2 | -3.1 | 1.9 | -5.7 | -3.1 | x | x
CCCc1cc(C(=O)N2CCCC(C(=O)c3cccc4ccccc34)C2)n(C)n1 (stereo unspecified) | -0.6 | -3.2 | 3.9 | 46.5* | -4.4 | -9.3 | 0.6%
CCC(Sc1nc2ncccc2[nH]1)C(=O)NCCc1ccccc1 (stereo unspecified) | 59.6* | 10.8 | 2.6 | 1.6 | -0.7 | -13.2 | 2.2%
Cc1cc(=O)[nH]c(SCC(=O)N2CCc3ccccc3C2)n1 | 28.0 | -2.2 | 3.1 | -0.8 | 5.5 | u | -0.7%
O=C(CN1CCCC1)N1c2ccccc2Sc2ccc(Cl)cc21 | 2.2 | 4.6 | 2.8 | 47.3* | 0.7 | -4.7 | 1.5%

Bioassay records from PubChem BioAssay.
